Laboratory results: PubChem BioAssay (EPA / NIEHS)
The source made the active and inactive calls. The calls were made as follows: active = hit-call score of the fitted dose curve at least 0.9, where 1 is the maximum; inactive = score below 0.9.

Tests used:
[1] = read-out: Interleukin-1 alpha (IL1a), IL1A (gene 3552); assay: BSK_KF3CT_IL1a: BioMAP Diversity Plus: KF3CT Assay for Interleukin-1 alpha (IL1a) Biomarker Activity (AID 2283070); conditions: primary human keratinocytes with fibroblasts; actives raise or lower the signal
In short: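 Readout is IL-1a level by ELISA, compared bidirectionally with DMSO as baseline. Cells: human keratinocytes co-cultured with foreskin fibroblasts, harvested 24 h post-dose.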

[2] = read-out: TIMP metallopeptidase inhibitor 2 (TIMP2), TIMP2 (gene 7077); assay: BSK_KF3CT_TIMP2: BioMAP Diversity Plus: KF3CT Assay for TIMP metallopeptidase inhibitor 2 (TIMP2) Biomarker Activity (AID 2283071); conditions: primary human keratinocytes with fibroblasts; actives raise or lower the signal
In short: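 TIMP-2 measured by ELISA at 24 h in human keratinocyte/fibroblast primary co-cultures exposed to chemicals. Both increases and decreases were fitted against DMSO. Parallel cultures were stained with SRB for total protein as an overt-cytotoxicity check.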

[3] = read-out: Transforming growth factor beta 1 (TGFb1), TGFB1 (gene 7040); assay: BSK_KF3CT_TGFb1: BioMAP Diversity Plus: KF3CT Assay for Transforming growth factor beta 1 (TGFb1) Biomarker Activity (AID 2283072); conditions: primary human keratinocytes with fibroblasts; actives raise or lower the signal
In short: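 ELISA quantifies TGF-b1 at 24 h post-dose in a primary human skin co-culture of keratinocytes and fibroblasts, with gain or loss judged against DMSO. Parallel SRB total-protein staining flags overt cytotoxicity.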

[4] = read-out: C-C motif chemokine 2 (Homo sapiens) (UniProt P13500); assay: BSK_KF3CT_MCP1: BioMAP Diversity Plus: KF3CT Assay for Monocyte Chemoattractant Protein 1 (MCP1/CCL2) Biomarker Activity (AID 2283073); conditions: primary human keratinocytes with fibroblasts; actives raise or lower the signal
In short: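 Human keratinocyte–foreskin fibroblast co-culture; MCP-1 measured by ELISA 24 h after dosing. Bidirectional fit vs DMSO; cytotoxicity tracked by SRB total protein in parallel cultures.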

[5] = read-out: Matrix Metallopeptidase 9 (MMP9), MMP9 (gene 4318); assay: BSK_KF3CT_MMP9: BioMAP Diversity Plus: KF3CT Assay for Matrix Metallopeptidase 9 (MMP9) Biomarker Activity (AID 2283074); conditions: primary human keratinocytes with fibroblasts; actives raise or lower the signal;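 as to AC50: MMP9 protein level quantified by ELISA in the co-culture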
In short: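 Values come from bidirectional fitting relative to DMSO of MMP-9 levels, which were measured by ELISA. Measurements were taken 24 h after chemical dosing of a keratinocyte and foreskin fibroblast co-culture.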

[6] = read-out: urokinase plasminogen activator (uPA), PLAU (gene 5328); assay: BSK_KF3CT_uPA: BioMAP Diversity Plus: KF3CT Assay for urokinase plasminogen activator (uPA) Biomarker Activity (AID 2283075); conditions: primary human keratinocytes with fibroblasts; actives raise or lower the signal
In short: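 Values derive from bidirectional fitting against DMSO controls. Keratinocyte/foreskin fibroblast co-cultures received chemical; 24 h later uPA was detected by ELISA, with SRB total-protein staining in parallel wells for overt cytotoxicity.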

CD40, CD40 (gene 958) [7] = assay: BSK_LPS_CD40: BioMAP Diversity Plus: LPS Assay for CD40 Biomarker Activity (AID 2283076); conditions: primary human HUVEC with PBMC; actives raise or lower the signal
In short: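 HUVEC plus PBMC co-culture stimulated with LPS; CD40 quantified by ELISA 24 h after compound dosing. Fitting was bidirectional relative to DMSO. SRB staining of parallel cultures flagged overt cytotoxicity.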

[8] = read-out: E-selectin (Homo sapiens) (UniProt P16581); assay: BSK_LPS_Eselectin: BioMAP Diversity Plus: LPS Assay for Eselectin Biomarker Activity (AID 2283077); conditions: primary human HUVEC with PBMC; actives raise or lower the signal
In short: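 Human umbilical vein endothelial cells co-cultured with PBMC under LPS stimulation; cell-surface E-selectin measured by ELISA 24 h after dosing. Change in either direction versus DMSO, with SRB total-protein staining in parallel cultures for cytotoxicity.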

[9] = read-out: Interleukin-8 (IL8), CXCL8 (gene 3576); assay: BSK_LPS_IL8: BioMAP Diversity Plus: LPS Assay for Interleukin-8 (IL8) Biomarker Activity (AID 2283078); conditions: primary human HUVEC with PBMC; actives raise or lower the signal
In short: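 Human umbilical vein endothelial cells co-cultured with PBMC, LPS-stimulated, exposed to compound for 24 h. IL-8 quantified by ELISA; fitted in both directions against DMSO, with SRB total-protein staining of parallel cultures for cytotoxicity.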

[10] = BSK_LPS_SRB: Viability Assessment in the BioMAP Diversity Plus: LPS Assay (AID 2283079); conditions: primary human HUVEC with PBMC;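 also: total protein by sulforhodamine B absorbance as a cytotoxicity measure; measured one day after compound addition; fitted in both directions against DMSO so loss or gain of signal counts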
In short: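 Co-culture of human umbilical vein endothelial cells and PBMC, read 24 h after dosing. Total protein by 0.1% SRB staining after 10% TCA fixation, absorbance at 560 nm; bidirectional fit against DMSO.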

[11] = read-out: Interleukin-1 alpha (IL1a), IL1A (gene 3552); assay: BSK_LPS_IL1a: BioMAP Diversity Plus: LPS Assay for Interleukin-1 alpha (IL1a) Biomarker Activity (AID 2283080); conditions: primary human HUVEC with PBMC; actives raise or lower the signal
In short: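 Human umbilical vein endothelial cells co-cultured with PBMC and stimulated with LPS; IL-1a measured by ELISA 24 h after dosing. Bidirectional fitting against DMSO; cytotoxicity checked by SRB staining in parallel cultures.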

[12] = read-out: Monocyte Chemoattractant Protein-1 (MCP1), CCL2 (gene 6347); assay: BSK_LPS_MCP1: BioMAP Diversity Plus: LPS Assay for Monocyte Chemoattractant Protein-1 (MCP1) Biomarker Activity (AID 2283081); conditions: primary human HUVEC with PBMC; actives raise or lower the signal;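 as to AC50: secreted MCP-1 protein quantified by ELISA in culture supernatant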
In short: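 Human umbilical vein endothelial cells co-cultured with PBMC, LPS-stimulated; secreted MCP-1 measured by ELISA 24 h after compound addition. Bidirectional curve fitting against DMSO baseline; SRB total-protein staining in parallel cultures for cytotoxicity.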

[13] = BSK_LPS_PGE2: BioMAP Diversity Plus: LPS Assay for Prostaglandin E2 (PGE2) Biomarker Activity (AID 2283082); conditions: primary human HUVEC with PBMC; actives raise or lower the signal;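 as to AC50: secreted prostaglandin E2 measured by ELISA in LPS-stimulated co-culture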
In short: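 PGE2 release measured by ELISA in an LPS-activated co-culture of human umbilical vein endothelial cells and peripheral blood mononuclear cells, read at 24 h post-dosing. DMSO served as baseline for bidirectional curve fitting.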

[14] = read-out: Macrophage colony-stimulating factor (MCSF), CSF1 (gene 1435); assay: BSK_LPS_MCSF: BioMAP Diversity Plus: LPS Assay for Macrophage colony-stimulating factor (MCSF) Biomarker Activity (AID 2283083); conditions: primary human HUVEC with PBMC; actives raise or lower the signal
In short: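 HUVEC–PBMC co-culture, M-CSF measured by ELISA 24 h after chemical dosing. Fitted in both directions relative to DMSO as negative control; overt cytotoxicity assessed by SRB total-protein staining in parallel cultures.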

[15] = read-out: Tissue Factor, F3 (gene 2152); assay: BSK_LPS_TissueFactor: BioMAP Diversity Plus: LPS Assay for Tissue Factor Biomarker Activity (AID 2283084); conditions: primary human HUVEC with PBMC; actives raise or lower the signal
In short: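 Human umbilical vein endothelial cells co-cultured with PBMC were dosed with compound. Cell-surface CD142 was measured by ELISA 24 h later. Activity was fitted bidirectionally against DMSO, with SRB total-protein staining in parallel cultures for cytotoxicity.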

[16] = read-out: Tumor necrosis factor (Homo sapiens) (UniProt P01375); assay: BSK_LPS_TNFa: BioMAP Diversity Plus: LPS Assay for Tumour Necrosis Factor alpha (TNFa) Biomarker Activity (AID 2283085); conditions: primary human HUVEC with PBMC; actives raise or lower the signal;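 as to AC50: TNFa protein level quantified by ELISA in the co-culture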
In short: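 TNFa was quantified by ELISA in LPS-activated co-cultures of human endothelial cells and PBMC, 24 h post-dosing. Both increases and decreases versus DMSO were fitted.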

[17] = read-out: Vascular cell adhesion molecule 1 (VCAM1), VCAM1 (gene 7412); assay: BSK_LPS_VCAM1: BioMAP Diversity Plus: LPS Assay for Vascular cell adhesion molecule 1 (VCAM1) Biomarker Activity (AID 2283086); conditions: primary human HUVEC with PBMC; actives raise or lower the signal
In short: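 VCAM-1 quantified by ELISA in an LPS-activated co-culture of human endothelial cells and peripheral blood mononuclear cells, read 24 h post-treatment. Fitted in both directions versus DMSO; parallel SRB staining flags overt cytotoxicity.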

CD38, CD38 (gene 952) = assay: BSK_SAg_CD38: BioMAP Diversity Plus: SAg Assay for CD38 Biomarker Activity (AID 2283087); conditions: primary human HUVEC with PBMC; actives raise or lower the signal
In short: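 CD38 quantified by ELISA (fluorescence) in a superantigen-activated endothelial cell–PBMC co-culture at 24 h post-dose. Activity fitted in both directions relative to DMSO; parallel SRB and Alamar Blue cytotoxicity read-outs.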

CD40, CD40 (gene 958) [18] = assay: BSK_SAg_CD40: BioMAP Diversity Plus: SAg Assay for CD40 Biomarker Activity (AID 2283088); conditions: primary human HUVEC with PBMC; actives raise or lower the signal
In short: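 HUVEC plus PBMC co-culture, superantigen-activated, with CD40 read by ELISA 24 h after dosing. Curves fitted in both directions against DMSO. Overt cytotoxicity checked by parallel SRB total-protein staining.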

CD69, CD69 (gene 969) = assay: BSK_SAg_CD69: BioMAP Diversity Plus: SAg Assay for CD69 Biomarker Activity (AID 2283089); conditions: primary human HUVEC with PBMC; actives raise or lower the signal;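 as to AC50: cell surface CD69 protein quantified by ELISA with fluorescence detection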
In short: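 Values derive from bidirectional fitting relative to DMSO vehicle. Cells: umbilical vein endothelium plus peripheral blood mononuclear cells, treated 24 h before fluorescent ELISA for CD69.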

Measured: AC50

Chain of Tumor necrosis factor (Homo sapiens) (P01375 whole entry, looked up): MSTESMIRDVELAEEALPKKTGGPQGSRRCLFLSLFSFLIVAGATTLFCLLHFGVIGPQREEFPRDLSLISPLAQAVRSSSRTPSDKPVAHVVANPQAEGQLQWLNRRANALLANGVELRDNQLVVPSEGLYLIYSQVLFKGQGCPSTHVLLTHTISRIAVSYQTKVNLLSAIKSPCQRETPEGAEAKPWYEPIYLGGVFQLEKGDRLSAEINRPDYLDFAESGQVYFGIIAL
Chain of E-selectin (Homo sapiens) (P16581 whole entry, looked up): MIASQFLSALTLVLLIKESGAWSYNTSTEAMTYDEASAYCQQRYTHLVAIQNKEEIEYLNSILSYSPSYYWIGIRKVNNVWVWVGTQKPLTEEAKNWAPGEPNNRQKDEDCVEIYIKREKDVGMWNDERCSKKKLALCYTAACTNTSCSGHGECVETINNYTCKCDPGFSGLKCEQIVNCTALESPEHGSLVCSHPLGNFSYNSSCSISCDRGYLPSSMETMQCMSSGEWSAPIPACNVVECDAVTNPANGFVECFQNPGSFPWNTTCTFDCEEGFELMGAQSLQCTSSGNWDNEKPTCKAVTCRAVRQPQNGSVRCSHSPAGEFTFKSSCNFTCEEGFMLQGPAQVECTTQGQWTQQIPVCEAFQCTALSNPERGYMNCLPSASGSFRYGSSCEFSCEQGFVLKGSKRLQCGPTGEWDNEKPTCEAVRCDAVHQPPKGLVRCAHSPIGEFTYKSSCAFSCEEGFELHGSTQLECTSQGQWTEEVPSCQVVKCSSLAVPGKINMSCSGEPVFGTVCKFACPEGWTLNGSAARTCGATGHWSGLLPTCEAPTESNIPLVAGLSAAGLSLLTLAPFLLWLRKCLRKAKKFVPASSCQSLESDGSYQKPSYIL

CNC(=O)ON=C(SC)C(=O)N(C)C
inactive: [1] | [2] | [3] | [4] | [5] | [6] | CD40, CD40 (gene 958) [7] | [8] | [9] | [10] | [11] | [12] | [13] | [14] | [15] | [16] | CD38, CD38 (gene 952) | CD40, CD40 (gene 958) [18] | CD69, CD69 (gene 969)
active: [17] 10.2 µM

CCCOCC(=Nc1ccc(Cl)cc1C(F)(F)F)n1ccnc1
active: [1] 36.4 µM | [2] 31.7 µM | [3] 31.1 µM | [4] 31.3 µM | [5] 28 µM | [6] 33.2 µM | CD40, CD40 (gene 958) [7] 22.3 µM | [8] 16.2 µM | [9] 32.5 µM | [10] 31.4 µM | [11] 31.8 µM | [12] 33.3 µM | [14] 20.9 µM | [15] 29.2 µM | [16] 31.3 µM | [17] 29 µM | CD40, CD40 (gene 958) [18] 18.1 µM | CD69, CD69 (gene 969) 18.9 µM
inactive: [13]

CCCOc1nn(C(=O)NS(=O)(=O)c2ccccc2C(=O)OC)c(=O)n1C
active: [5] 0.103 µM | [9] 0.907 µM
inactive: [1] | [2] | [3] | [4] | [6] | CD40, CD40 (gene 958) [7] | [8] | [10] | [11] | [12] | [13] | [14] | [15] | [16] | CD38, CD38 (gene 952) | CD40, CD40 (gene 958) [18] | CD69, CD69 (gene 969)

CCOC(=O)CC(SP(=O)(OC)OC)C(=O)OCC (stereo unspecified)
inactive: [2] | [3] | [4] | [5] | [6] | CD40, CD40 (gene 958) [7] | [9] | [10] | [11] | [12] | [14] | [15] | [16] | [17] | CD38, CD38 (gene 952) | CD40, CD40 (gene 958) [18] | CD69, CD69 (gene 969)
active: [8] 2.5 µM | [13] 0.323 µM

O=C(O)c1cc(Oc2ccc(C(F)(F)F)cc2Cl)ccc1[N+](=O)[O-]
active: [13] 16.4 µM
inactive: [1] | [2] | [3] | [4] | [5] | [6] | CD40, CD40 (gene 958) [7] | [8] | [9] | [10] | [11] | [12] | [14] | [15] | [16] | [17] | CD38, CD38 (gene 952) | CD40, CD40 (gene 958) [18] | CD69, CD69 (gene 969)

COP(=O)(NC(C)=O)SC (stereo unspecified)
inactive: [2] | [3] | [4] | [5] | [6] | CD40, CD40 (gene 958) [7] | [8] | [9] | [10] | [11] | [12] | [13] | [14] | [15] | [16] | [17] | CD38, CD38 (gene 952) | CD40, CD40 (gene 958) [18] | CD69, CD69 (gene 969)
